In PubChem BioAssay (NCI) one finds growth data, which are given here for 40 compounds.

The structures appear in SMILES notation. Compounds without any hit were thinned out: in the full panel of roughly 83,000, 20% have a hit.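 Single-concentration screen, 48 h exposure, 96-well plates. Endpoint: percent growth. Below 10 = active.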 Unmarked numbers belong to inactive results. Active and inactive are the calls of the source.

This assay has as its system M14 melanoma. The assay is described as follows: NCI-60 one-dose screen, 48 h (100 = growth as untreated, 0 = no growth, -100 = all killed). To be noted: 10 µM unless noted. The method, then:
Growth inhibition of the M14 human tumor cell line is measured as a screen for anti-cancer activity. Cells are grown in 96 well plates and exposed to the test compound for 48 hours. Compounds are tested at a single concentration, which is 10^-5 M for most compounds. The reported endpoint is percent growth (GI% or GIPRCNT), where numbers from 0 - 100% represent growth inhibition, and numbers from -100% - 0 represent cell death. For example, a value of 40 represents 60% growth inhibition. A value of 0 means no net growth occurred over the course of the experiment. A value of -40 indicates 40% of cells at the beginning of the experiment died by the end of the experiment. A value of -100 means all cells are dead at the end of the experiment.
NCI-60 Human Tumor Cell Lines Screen was performed using the standard one-dose NCI protocol, which is described in more detail at https://dtp.cancer.gov/discovery_development/nci-60/default.htm.
Compounds with GIPRCNT values below 10 were considered active. Activity score was based on GIPRCNT using the following formula: […]
Score is 0 for GIPRCNT values of 100 or above, 50 for GIPRCNT values of 0, and 100 for GIPRCNT values of -100.
With `Clc1nc2ccccc2nc1-c1nnc(C2CCCCC2)o1`, the growth is 94.3%. As for `Nc1nc(N)c2c(n1)NC(c1ccc(Cl)cc1)CC(c1ccc(Nc3nc(NCCO)nc(N4CCOCC4)n3)cc1)=N2` (stereo not given), the figure is 88.1%; as for `COc1cc2nc(Cl)nc(Nc3cccc(C4=Nc5c(N)nc(N)nc5NC(c5ccccc5)C4)c3)c2cc1OC` (stereo not given), 90.1%.

Consider `Cc1ccc(-c2cc3nc(C(Cl)Cl)nc(C)n3n2)cc1`, for which the growth was 106%. As for `O=C1CCCC2=C1C(c1c[nH]c3ccc(Br)cc13)Cc1cc(Br)ccc1N2` (stereo not given), the figure is 13.1%.

Regarding `C#C[C@]1(O)CC[C@H]2[C@@H]3CC=C4c5sc(-c6cccc(O)c6)nc5CC[C@]4(C)[C@H]3CC[C@@]21C`, the growth is -41.1% (active).

With `COc1cccc2c1CN(C(=O)c1ccc(O)c(C(=O)N3Cc4ccc(OCCC[P+](c5ccccc5)(c5ccccc5)c5ccccc5)cc4C3)c1)C2`, the growth was 89.3%.

For `CCNC(=O)N1CCc2cc(OC)c(OCCc3ccc(OC)cc3)cc2C1c1ccc([N+](=O)[O-])cc1C` (stereo not given), the growth was 23.4%. As for `C=C(C)[C@@H]1CC[C@]2(COC)CC[C@]3(C)[C@H](CC[C@@H]4[C@@]5(C)CCCNC(C)(C)[C@@H]5CC[C@]43C)[C@@H]12`, the figure is -39.4% (active); as for `CCO/C=N/C1=C(C#N)C(c2ccc(Cl)cc2)c2sc3c(C)cccc3c2O1` (stereo not given), 1.8% (active); as for `CC1=N[C@@H]2CN(C(=O)OC(C)(C)C)C[C@@H]2n2c1cc1ccccc1c2=O`, 97.7%. The figure for `CC(C)(C)n1cc(-c2ccnc(NCCCNS(=O)(=O)c3cccc(F)c3)n2)c(-c2ccc(Cl)c(O)c2)n1` is 94.9%.

Take `COc1ccc2[nH]cc(-c3csc4nc(-c5ccccc5)cn34)c2c1`: the growth was 11.6%. As for `CC(C)(C)c1ccc(C(=O)Nc2nc3ccc(O)cc3s2)cc1`, the figure is 14.3%. As for `Cc1nn(-c2ccccc2)c2ncnc(N/N=C/c3ccccc3)c12`, the growth is 103%. As for `COc1cc(OC)cc(C(=O)Nc2sc3c(c2C(N)=O)CCC(=O)C3)c1`, the figure is 22.9%; as for `C#C[C@]1(O)CC[C@H]2[C@@H]3CC=C4c5sc(-c6ccc7c(c6)OCO7)nc5CC[C@]4(C)[C@H]3CC[C@@]21C`, 6.34% (active); as for `Cc1cc(S(=O)(=O)N(C)C)cc(NCC(=O)NC(=O)NCC(C)C)c1C`, 100%. For the compound `CCCSc1nc(Nc2ccc(/C(C)=N\NC(N)=S)cc2)c(C#N)c(-c2ccccc2)n1`, the growth is 99.6%. In the case of `O=C(c1ccc(O)c(C(=O)N2Cc3ccc(OCCC[P+](c4ccccc4)(c4ccccc4)c4ccccc4)cc3C2)c1)N1Cc2cccc(F)c2C1`, the growth was 95.1%. The figure for `COc1ccc(CCN2C(=O)CSC2=S)cc1` is 101%; for `C[C@@H]1C[C@H]2C(=O)O[C@@H](C)C(NC(=O)[C@H](Cc3cc(F)cc(F)c3)NC(=O)Nc3ccc(C4CC4)cc3F)C(=O)N3CCC[C@H]3C(=O)N3CCCC[C@H]3C(=O)N[C@@H](CO)C(=O)N2C1` (stereo not given in full) it is 27.4%; for `N#C/C(=C\c1ccc(-c2ccc(Cl)cc2Cl)o1)c1ccc(F)cc1` it is 95.3%.

For `c1cc(-c2nc3ccc4[nH]ncc4c3c3c2CCCC3)[nH]n1`, the growth is 39.7%. The figure for `NS(=O)(=O)c1ccc(-n2cc(-c3cccc(NC(=O)c4ccc(N5CCOCC5)c(C(F)(F)F)c4)c3)nn2)cc1` is 45.3%; for `Cc1ccc2c(c1)C(=O)/C(=C/c1cccc(F)c1)S2` it is 109%. The figure for `Cc1nc2ncc(-c3ccc4ncnc(NCc5ccccc5)c4c3)cc2[nH]1` is 81.4%. The figure for `CCNC(=O)N1CCc2cc(OC)c(OCCc3ccc(OC)c(N)c3)cc2C1c1cc(C)c(C)cc1C` (stereo not given) is 27.9%; for `Cc1ccc(C(=O)NN2C(=O)/C(=C/C=C/c3ccco3)SC2=S)cc1` it is 99.8%; for `COc1ccc(/C=C/C(=O)c2cccc(NC(=O)CSc3nc4ccccc4c(=O)n3-c3ccccc3)c2)cc1OC` it is 102%. Turning to `Cc1ccc2sc3c(c2c1)OC(N)=C(C#N)C3c1cccc(F)c1` (stereo not given), the growth was 0.753% (active). On to `COc1cc2nc(Cl)nc(Nc3cccc(C4=Nc5c(N)nc(N)nc5NC(c5ccc(Cl)cc5)C4)c3)c2cc1OC` (stereo not given), for which the growth is 52.2%. As to `COc1ccc(S(=O)(=O)NCCCNc2nccc(-c3cn(C(C)(C)C)nc3-c3ccc(Cl)c(OC)c3)n2)cc1`, the growth was 92.8%. The figure for `O=C(c1ccc(Cl)cc1)C1[C@H](c2ccc(Cl)cc2)[C@@H](c2ccccc2)NC12C(=O)Nc1ccccc12` (stereo not given in full) is 50.2%; for `C=CC(=O)N1CCC=C(c2cc3c(N[C@H](C)c4ccccc4)ncnc3[nH]2)C1` it is 85.9%; for `N#Cc1ccccc1Cn1c2nc(=N)c3ccccc3c-2nc2ccccc21` it is 70%.

Take `CS(=O)(=O)c1ccc(-n2cc(/C=N/O)c(-c3ccccc3)n2)cc1`: the growth was 98.1%. In the case of `COc1cc(-c2ccc3ncnc(NCc4ccccc4)c3c2)cnc1OC`, the growth was 86.2%. The figure for `O=C(NNc1nc2cc(F)ccc2n2cccc12)c1ccncn1` is 1.55% (active); for `CN(C)C(=O)c1cc(-c2ccc3ncnc(NCc4ccccc4)c3c2)cnc1N` it is 109%.
